From PubChem BioAssay AID1159580 (chemical genetic matrix, 2015)
In all, about 5,500 compounds went through this assay and about 2,000 (36%) were called active. Not shown: some 18% with an inconclusive outcome. Rule as the data show it: active = normalized growth mostly below about 0.91 (no sharp cut-off); inconclusive = no clear call, values can overlap the other calls; inactive = mostly above about 0.92. Some of the results follow.

Test: chemical genetic growth profiling, strain panel (AID 1159580);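 also: tested at 20 µM; growth read once vehicle control cultures reached saturation at 30 °C; 1 = growth at the plate median or of vehicle wells; lower values mean less growth of the strain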
Conditions: growth OD

Measured: normalized growth

Nc1ccc(S(=O)(=O)Nc2nccs2)cc1
inactive: S. cerevisiae deletion strains, locus YJR075W, strain HOC1, active compounds read low 1.01 | S. cerevisiae deletion strains, locus YKL009W, strain mrt4, active compounds read low 0.999 | S. cerevisiae deletion strains, locus YKL068W, active compounds read low 0.99 | S. cerevisiae deletion strains, locus YKL085W, strain MDH1 (second series), active compounds read low 0.99 | S. cerevisiae deletion strains, locus YKL085W, strain MDH1, active compounds read low 0.99 | S. cerevisiae deletion strains, locus YKL160W, strain elf1, active compounds read low 1.02 | S. cerevisiae deletion strains, locus YKL190W, strain CNB1, active compounds read low 1.01 | S. cerevisiae deletion strains, locus YKR001C, strain vps1, active compounds read low 1.02 | S. cerevisiae deletion strains, locus YKR026C, strain gcn3, active compounds read low 1.01 | S. cerevisiae deletion strains, locus YKR091W, strain srl3, active compounds read low 1.01 | S. cerevisiae deletion strains, locus YLL001W, strain dnm1, active compounds read low 1.02 | S. cerevisiae deletion strains, locus YLL026W, active compounds read low 1.02 | S. cerevisiae deletion strains, locus YLL041C, strain sdh2, active compounds read low 1.01 | S. cerevisiae deletion strains, locus YLR027C, strain aat2, active compounds read low 1.02 | S. cerevisiae deletion strains, locus YLR039C, strain RIC1, active compounds read low 1.04 | S. cerevisiae deletion strains, locus YLR058C, strain SHM2, active compounds read low 1.01 | S. cerevisiae deletion strains, locus YLR102C, strain apc9, active compounds read low 0.995 | S. cerevisiae deletion strains, locus YLR113W, strain HOG1, active compounds read low 1.02 | S. cerevisiae deletion strains, locus YLR221C, strain rsa3, active compounds read low 1 | S. cerevisiae deletion strains, locus YLR258W, strain gsy2, active compounds read low 1.01 | S. cerevisiae deletion strains, locus YLR262C, strain YPT6 (second series), active compounds read low 1.03 | S. cerevisiae deletion strains, locus YLR262C, strain YPT6, active compounds read low 1.05 | S. cerevisiae deletion strains, locus YLR268W, strain sec22, active compounds read low 0.948 | S. cerevisiae deletion strains, locus YLR320W, strain mms22, active compounds read low 0.992 | S. cerevisiae deletion strains, locus YLR330W, strain CHS5, active compounds read low 1.01 | S. cerevisiae deletion strains, locus YLR342W, strain FKS1 (second series), active compounds read low 1.03 | S. cerevisiae deletion strains, locus YLR342W, strain FKS1, active compounds read low 1.01 | S. cerevisiae deletion strains, locus YLR357W, strain rsc2, active compounds read low 1.02 | S. cerevisiae deletion strains, locus YLR370C, strain arc18, active compounds read low 1.02 | S. cerevisiae deletion strains, locus YLR371W, strain rom2, active compounds read low 0.996 | S. cerevisiae deletion strains, locus YLR384C, strain iki3, active compounds read low 1.02 | S. cerevisiae deletion strains, locus YLR418C, strain cdc73, active compounds read low 0.997 | S. cerevisiae deletion strains, locus YML016C, strain PPZ1, active compounds read low 1.01 | S. cerevisiae deletion strains, locus YML032C, strain rad52, active compounds read low 0.98 | S. cerevisiae deletion strains, locus YML120C, strain ndi1, active compounds read low 1.02 | S. cerevisiae deletion strains, locus YML124C, strain tub3, active compounds read low 0.997 | S. cerevisiae deletion strains, locus YMR058W, strain fet3, active compounds read low 1.02 | S. cerevisiae deletion strains, locus YMR078C, strain ctf18, active compounds read low 0.994 | S. cerevisiae deletion strains, locus YMR125W, strain sto1, active compounds read low 1 | S. cerevisiae deletion strains, locus YMR129W, active compounds read low 1.01 | S. cerevisiae deletion strains, locus YMR205C, strain PFK2, active compounds read low 1 | S. cerevisiae deletion strains, locus YMR223W, strain ubp8, active compounds read low 1.01 | S. cerevisiae deletion strains, locus YMR231W, strain pep5, active compounds read low 1.01 | S. cerevisiae deletion strains, locus YMR263W, strain SAP30, active compounds read low 1.01 | S. cerevisiae deletion strains, locus YMR307W, strain GAS1, active compounds read low 0.995 | S. cerevisiae deletion strains, locus YNL067W, strain RPL9B, active compounds read low 1.02 | S. cerevisiae deletion strains, locus YNL071W, strain lat1, active compounds read low 1.01 | S. cerevisiae deletion strains, locus YNL128W, strain TEP1, active compounds read low 1.01 | S. cerevisiae deletion strains, locus YNL153C, strain GIM3, active compounds read low 1 | S. cerevisiae deletion strains, locus YNL183C, strain NPR1, active compounds read low 0.948 | S. cerevisiae deletion strains, locus YNL209W, strain ssb2, active compounds read low 1.02 | S. cerevisiae deletion strains, locus YNL233W, strain BNI4, active compounds read low 0.99 | S. cerevisiae deletion strains, locus YNL248C, strain rpa49, active compounds read low 0.998 | S. cerevisiae deletion strains, locus YNL250W, strain rad50, active compounds read low 0.989 | S. cerevisiae deletion strains, locus YNL271C, strain bni1, active compounds read low 0.992 | S. cerevisiae deletion strains, locus YNL298W, strain CLA4, active compounds read low 1 | S. cerevisiae deletion strains, locus YNL307C, strain MCK1, active compounds read low 0.995 | S. cerevisiae deletion strains, locus YNL322C, strain KRE1 (second series), active compounds read low 1.02 | S. cerevisiae deletion strains, locus YNL322C, strain KRE1, active compounds read low 1.01 | S. cerevisiae deletion strains, locus YNR049C, strain mso1, active compounds read low 1.01 | S. cerevisiae deletion strains, locus YNR052C, strain pop2, active compounds read low 1 | S. cerevisiae deletion strains, locus YOL006C, strain TOP1, active compounds read low 1.01 | S. cerevisiae deletion strains, locus YOL012C, strain htz1 1.03 | S. cerevisiae deletion strains, locus YOL147C, strain pex11, active compounds read low 0.992 | S. cerevisiae deletion strains, locus YOR001W, strain rrp6, active compounds read low 1.03 | S. cerevisiae deletion strains, locus YOR061W, strain CKA2, active compounds read low 1.01 | S. cerevisiae deletion strains, locus YOR069W, strain VPS5, active compounds read low 1.01 | S. cerevisiae deletion strains, locus YOR070C, strain gyp1, active compounds read low 1 | S. cerevisiae deletion strains, locus YOR080W, strain dia2, active compounds read low 1.01 | S. cerevisiae deletion strains, locus YOR083W, strain WHI5, active compounds read low 0.98 | S. cerevisiae deletion strains, locus YOR106W, strain vam3, active compounds read low 1.04 | S. cerevisiae deletion strains, locus YOR136W, strain idh2, active compounds read low 0.993 | S. cerevisiae deletion strains, locus YOR144C, strain elg1, active compounds read low 1 | S. cerevisiae deletion strains, locus YOR184W, strain ser1, active compounds read low 1 | S. cerevisiae deletion strains, locus YOR231W, strain MKK1, active compounds read low 1.05 | S. cerevisiae deletion strains, locus YOR265W, strain rbl2, active compounds read low 1.02 | S. cerevisiae deletion strains, locus YOR270C, strain vph1, active compounds read low 1.03 | S. cerevisiae deletion strains, locus YOR290C, strain snf2, active compounds read low 0.997 | S. cerevisiae deletion strains, locus YOR316C, strain cot1, active compounds read low 0.999 | S. cerevisiae deletion strains, locus YPL051W, strain arl3, active compounds read low 1.02 | S. cerevisiae deletion strains, locus YPL055C, strain LGE1, active compounds read low 1.02 | S. cerevisiae deletion strains, locus YPL078C, strain atp4, active compounds read low 1.02 | S. cerevisiae deletion strains, locus YPL106C, strain sse1, active compounds read low 1.03 | S. cerevisiae deletion strains, locus YPL240C, strain hsp82, active compounds read low 1.03 | S. cerevisiae deletion strains, locus YPL241C, strain CIN2, active compounds read low 1.01 | S. cerevisiae deletion strains, locus YPL256C, strain CLN2, active compounds read low 1.02 | S. cerevisiae deletion strains, locus YPR119W, strain clb2, active compounds read low 0.992 | S. cerevisiae deletion strains, locus YPR141C, strain kar3, active compounds read low 0.996 | S. cerevisiae deletion strains, locus YPR163C, strain tif3, active compounds read low 1 | S. cerevisiae deletion strains, locus YPR167C, strain met16, active compounds read low 1 | S. cerevisiae deletion strains, strain wtn01, active compounds read low 0.997 | S. cerevisiae strains, strain wild type, active compounds read low 0.997
